Measurements as given in PubChem BioAssay (Tox21).
Inconclusive results are not listed. Where a call stands in place of a potency, no number is given. Unmarked numbers belong to inactive results. Calls of active or inactive are those of the source. Calls come from the whole dose curve; as a rule, active = well fitted cell-killing curve with a large enough effect in the repeat runs; inconclusive = weak or mixed curves, or effect the other way; inactive = flat fitted curve, though single readings scatter.

Assay: cAMP Responsive Elements (CRE) small molecule antagonists, cell-based qHTS assay: qHTS cell viability counter screen (AID 2060913); note: nearly all actives have a fitted effect of over 40% in size
Conditions: CRE-bla HEK293T viability, CellTiter-Glo luminescence, 5 h; series mostly up to 92.4 µM
Summary of the method: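 CRE-bla HEK293T cells (2,000/well, 18 h) given compound plus NKH477 0.25 uM final for 3 h at 37C; viability counter-screen by CellTiter-Glo luminescence in same wells after 30 min.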

SMILES | Potency | viability change, negative = cytotoxic
O=Cc1c2ccccc2c(Cl)c2ccccc12 | inactive | 
CC1(C)O[C@H]2CC(=O)OC[C@]23[C@H]2CC[C@@]4(C)[C@H](c5ccoc5)OC(=O)[C@H]5O[C@]54[C@]2(C)C(=O)C[C@@H]13 | inactive | 
CC(=O)/C=C/C1C(C)=CCC(C)C1(C)C (stereo not given) | inactive | 
NS(=O)(=O)c1cc(C(=O)O)c(NCc2ccco2)cc1Cl | inactive | 
CN(C)c1ccc(CCO)cc1 | inactive | 
O=C1CC(c2ccc(Cl)cc2)CC(=O)N1 | inactive | 
O=C(OCc1ccccc1)C(=O)OCc1ccccc1 | inactive | 
CCC(C)S (stereo not given) |  | 3.82% [at 3.27 µM]
CCOc1ccc(OCC)c(Cl)c1 | inactive | 
CCN(CC)CCOc1ccccc1C(=O)CCc1ccccc1 | inactive | 
c1ccc2nccnc2c1 | inactive | 
CN(C)CCCO[C@@H]1[C@H]2OC(C)(C)O[C@H]2O[C@@H]1C(O)CO (stereo not given in full) | inactive | 
CCCN(CCC)C(=O)SCC | inactive | 
OCCCCC(O)CO (stereo not given) | inactive | 
COc1ccc(C(=O)c2ccccc2)c(O)c1 | inactive | 
CCCCC/C=C\C/C=C\CCCCCCCC(=O)O | inactive | 
COc1c(Cl)ccc(Cl)c1C(=O)O | inactive | 
CCCCCCCCCCCC(C)=O | inactive | 
CC(C)(N)CO | inactive | 
c1ccc2cc3ccccc3cc2c1 | inactive | 

SMILES | Potency | viability change, negative = cytotoxic
CC(C)CCOC(=O)c1ccccc1 | inactive | 
CC(C)(Oc1ccc(Cl)cc1)C(=O)O | inactive | 
COc1cc(/C=C/C(=O)O[C@H]2CC[C@]34C[C@]35CC[C@]3(C)[C@@H]([C@H](C)CCC=C(C)C)CC[C@@]3(C)[C@@H]5CC[C@H]4C2(C)C)ccc1O | inactive | 
CCOC(=O)CC | inactive | 
CN[C@H]1CC[C@@H](c2ccc(Cl)c(Cl)c2)c2ccc(S(N)(=O)=O)cc21 | inactive | 
COC(=O)CCCCC(CCSS/C(CCO)=C(\C)N(C=O)Cc1cnc(C)nc1N)SC(C)=O (stereo not given) | inactive | 
C/C=C1\C(=O)C[C@H]2[C@@H]3CCC4=CC(=O)CC[C@]4(C)[C@H]3CC[C@]12C | inactive | 
Nc1ccncc1N | inactive | 
CC1=CCC(C(C)C)=CC1 | inactive | 
O=C(O)CN(CCN(CC(=O)O)CC(=O)O)CCN(CC(=O)O)CC(=O)O |  | 8.32% [at 18.9 µM]
CC(C)C(=O)OCC(C)(C)C(O)C(C)C (stereo not given) | inactive | 
CC(C)CCCO | inactive | 
CC(C)(C)N(CCO)CCO | inactive | 
CCCCOCCOCCOC(C)=O | inactive | 
CC(C)(C)Cl | inactive | 
CC(C(=O)O)c1ccc2c(c1)[nH]c1ccc(Cl)cc12 (stereo not given) | inactive | 
Oc1cn2c(n1)Nc1ccc(Cl)c(Cl)c1C2 |  | 7.34% [at 18.9 µM]
CCCN(CCC)C(=O)C(CCC(=O)OCCCN1CCN(CCOC(=O)Cc2c(C)n(C(=O)c3ccc(Cl)cc3)c3ccc(OC)cc23)CC1)NC(=O)c1ccccc1 (stereo not given) | inactive | 
CC(=O)C(=O)CC(C)C | inactive | 
CO[C@@H]1[C@@H](O[C@@H]2O[C@H](C)[C@@H](O[C@H]3C[C@@](C)(O)[C@@H](O)[C@H](C)O3)[C@H](N(C)C)[C@H]2O)[C@@H](CC=O)C[C@@H](C)[C@@H](O[C@@H]2CC[C@H](N(C)C)[C@@H](C)O2)/C=C/C=C/C[C@@H](C)OC(=O)C[C@H]1OC(C)=O | inactive | 

Assay: cAMP Responsive Elements (CRE) small molecule agonists, cell-based qHTS assay: qHTS cell viability counter screen (AID 2060914); note: nearly all actives have a fitted effect of over 50% in size
Conditions: CRE-bla HEK293T viability, CellTiter-Glo luminescence, 5 h; series mostly up to 92.4 µM
Summary of the method: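 In the same wells as the reporter read, viability of CRE-bla HEK 293T cells was quantified by CellTiter-Glo luminescence after a 3 h compound exposure.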

SMILES | Potency | activity change, negative = cytotoxicity
O=Cc1c2ccccc2c(Cl)c2ccccc12 | inactive | 
CC1(C)O[C@H]2CC(=O)OC[C@]23[C@H]2CC[C@@]4(C)[C@H](c5ccoc5)OC(=O)[C@H]5O[C@]54[C@]2(C)C(=O)C[C@@H]13 | inactive | 
CC(=O)/C=C/C1C(C)=CCC(C)C1(C)C (stereo not given) | inactive | 
NS(=O)(=O)c1cc(C(=O)O)c(NCc2ccco2)cc1Cl | inactive | 
CN(C)c1ccc(CCO)cc1 | inactive | 
O=C1CC(c2ccc(Cl)cc2)CC(=O)N1 | inactive | 
O=C(OCc1ccccc1)C(=O)OCc1ccccc1 | inactive | 
CCC(C)S (stereo not given) |  | 5.15% [at 3.27 µM]
CCOc1ccc(OCC)c(Cl)c1 | inactive | 
CCN(CC)CCOc1ccccc1C(=O)CCc1ccccc1 | inactive | 
c1ccc2nccnc2c1 | inactive | 
CN(C)CCCO[C@@H]1[C@H]2OC(C)(C)O[C@H]2O[C@@H]1C(O)CO (stereo not given in full) | inactive | 
CCCN(CCC)C(=O)SCC | inactive | 
OCCCCC(O)CO (stereo not given) | inactive | 
COc1ccc(C(=O)c2ccccc2)c(O)c1 | inactive | 
CCCCC/C=C\C/C=C\CCCCCCCC(=O)O | inactive | 
COc1c(Cl)ccc(Cl)c1C(=O)O | inactive | 
CCCCCCCCCCCC(C)=O | inactive | 
CC(C)(N)CO | inactive | 
c1ccc2cc3ccccc3cc2c1 | inactive | 

SMILES | Potency | activity change, negative = cytotoxicity
CC(C)CCOC(=O)c1ccccc1 | inactive | 
CC(C)(Oc1ccc(Cl)cc1)C(=O)O | inactive | 
COc1cc(/C=C/C(=O)O[C@H]2CC[C@]34C[C@]35CC[C@]3(C)[C@@H]([C@H](C)CCC=C(C)C)CC[C@@]3(C)[C@@H]5CC[C@H]4C2(C)C)ccc1O | inactive | 
CCOC(=O)CC | inactive | 
CN[C@H]1CC[C@@H](c2ccc(Cl)c(Cl)c2)c2ccc(S(N)(=O)=O)cc21 | inactive | 
COC(=O)CCCCC(CCSS/C(CCO)=C(\C)N(C=O)Cc1cnc(C)nc1N)SC(C)=O (stereo not given) | inactive | 
C/C=C1\C(=O)C[C@H]2[C@@H]3CCC4=CC(=O)CC[C@]4(C)[C@H]3CC[C@]12C | inactive | 
Nc1ccncc1N | inactive | 
CC1=CCC(C(C)C)=CC1 | inactive | 
O=C(O)CN(CCN(CC(=O)O)CC(=O)O)CCN(CC(=O)O)CC(=O)O |  | 3.54% [at 18.9 µM]
CC(C)C(=O)OCC(C)(C)C(O)C(C)C (stereo not given) | inactive | 
CC(C)CCCO | inactive | 
CC(C)(C)N(CCO)CCO | inactive | 
CCCCOCCOCCOC(C)=O | inactive | 
CC(C)(C)Cl | inactive | 
CC(C(=O)O)c1ccc2c(c1)[nH]c1ccc(Cl)cc12 (stereo not given) | inactive | 
Oc1cn2c(n1)Nc1ccc(Cl)c(Cl)c1C2 |  | -5.61% [at 18.9 µM]
CCCN(CCC)C(=O)C(CCC(=O)OCCCN1CCN(CCOC(=O)Cc2c(C)n(C(=O)c3ccc(Cl)cc3)c3ccc(OC)cc23)CC1)NC(=O)c1ccccc1 (stereo not given) | inactive | 
CC(=O)C(=O)CC(C)C | inactive | 
CO[C@@H]1[C@@H](O[C@@H]2O[C@H](C)[C@@H](O[C@H]3C[C@@](C)(O)[C@@H](O)[C@H](C)O3)[C@H](N(C)C)[C@H]2O)[C@@H](CC=O)C[C@@H](C)[C@@H](O[C@@H]2CC[C@H](N(C)C)[C@@H](C)O2)/C=C/C=C/C[C@@H](C)OC(=O)C[C@H]1OC(C)=O | inactive | 
